FBPA Giardia inh = inhibitors of Giardia lamblia fructose-1,6-bisphosphate aldolase | A8B2U2 | purified Giardia FBPA | Potency, µM (doses to about 59.6 µM), inactives show top-dose activity, negative = inhibition, most hits filed as inhibitors | hit rate 0.71% among 290,000 | AID 2451; note: potency is the fitted concentration of half-maximal effect; % is set by controls: 0 for no effect and ±100 for the full control effect; nearly all actives have a fitted effect of over 55% in size
Target sequence (A8B2U2 whole entry, looked up): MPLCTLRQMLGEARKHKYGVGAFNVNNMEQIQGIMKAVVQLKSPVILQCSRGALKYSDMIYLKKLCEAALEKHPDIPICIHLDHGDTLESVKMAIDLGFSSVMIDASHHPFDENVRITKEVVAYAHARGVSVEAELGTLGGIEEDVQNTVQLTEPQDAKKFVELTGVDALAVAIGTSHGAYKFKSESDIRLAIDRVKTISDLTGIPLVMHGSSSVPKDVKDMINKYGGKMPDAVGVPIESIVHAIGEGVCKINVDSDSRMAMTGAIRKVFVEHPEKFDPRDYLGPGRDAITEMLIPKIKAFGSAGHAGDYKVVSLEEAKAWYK
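Giardia FBPA (40 nM reagent) was preincubated 10 min at RT with compound (up to 57.5 uM final), then substrate plus GAPDH/TPI/NAD/arsenate coupling system with diaphorase/resazurin was added; resorufin fluorescence (525/598 nm) was read after 20 min.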
CHX counter = counter-screen hit for Shiga toxin inhibitors, cycloheximide; cell reporter, cycloheximide protein synthesis inhibition counterscreen; max response, %; hit rate 12% among 300,000; AID 2314; in the data active = max response mostly above about 13%, no sharp cut-off; inactive = mostly below about 14%; note: read at 38.3 µM for the half of the compounds with a filed dose; 0% is about no effect
LmPK inhibitor = inhibitors of Leishmania mexicana pyruvate kinase; hit rate 0.37% among 290,000; Potency, µM (top dose mostly 57.5 µM), for inactives: at the highest dose activity change, negative = inhibition, actives largely listed as inhibitors; Q27686; purified LmPK, Kinase-Glo ATP luminescence, 1 h; note: potency is the fitted concentration of half-maximal effect; % is set by controls: 0 for no effect and ±100 for the full control effect
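Kinase-Glo luminescence read after 1 h RT reaction of 0.1 nM LmPK with 0.5 mM PEP and 0.1 mM ADP. Activity scaled between uninhibited and enzyme-free controls.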
Shiga inhibitor = blocks Shiga toxin action in Vero cells; hit rate 9.2% among 290,000; inhibition, % at 38.7 µM; AID 2315; Vero cells, Shiga toxin protein synthesis inhibition reporter; in the data active = inhibition mostly above about 28%, no sharp cut-off; inactive = mostly below about 43%; note: 0% is about no effect
RE007 growth inh = less growth of the S. pombe RE007 Vpr strain; hit rate 0.21% among 360,000; AID 651644; S. pombe RE007 Vpr strain, BacTiter-Glo ATP luminescence, 24 h; Potency, µM (titrated, usually from 92.2 µM), without a hit: at the highest dose activity change, negative = less growth, hits mostly inhibitors; active = well fitted falling curve with a large enough effect; inconclusive = small, poorly fitted or top-dose-only effect; inactive = no such curve, though single readings can be large or run the other way; note: potency is the fitted concentration of half-maximal effect; % is set by controls: 0 for no effect and ±100 for the full control effect; nearly all actives have a fitted effect of over 50% in size
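Fission yeast strain RE007, carrying one chromosomally integrated HIV-1 vpr copy, was seeded at OD 0.01 in PMG+AL medium with 23 nL pinned compound. After 24 h at 30 °C and 99% humidity, viability was read by BacTiter-Glo luminescence.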
Tb PYK inh = blocks Trypanosoma brucei pyruvate kinase | AID 624173 | Potency, µM (highest dose often 76.8 µM), inactives show at the highest dose activity, negative = inhibition, most hits filed as inhibitors | Q57TT1 | TbPYK enzyme, Kinase-Glo Plus ATP luminescence, 45 min | hit rate 0.12% among 410,000; note: potency is the fitted concentration of half-maximal effect; % is set by controls: 0 for no effect and ±100 for the full control effect; nearly all actives have a fitted effect of over 50% in size
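Luminescent Kinase-Glo Plus end-point after 45 min room-temperature reaction of T. brucei pyruvate kinase started with 130 uM ADP (final). Buffer TEA 50 mM pH 7.2 with KCl, MgCl2, BSA, Tween-20; titration-based qHTS with fitted concentration-effect curves.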
* hit, by the source's call; u = inconclusive; x = no result given; + = active, no number. Many of the other results were omitted from the sample, so hits are more common in it than they were. Unless noted, calls come from the whole dose curve; as a rule, active = well fitted curve in the direction sought with a large enough effect; inconclusive = small, poorly fitted or top-dose-only effect, or another doubt; inactive = no such curve, though single readings can be large; an effect the other way counts as inactive or inconclusive.

SMILES | FBPA Giardia inh | CHX counter | LmPK inhibitor | Shiga inhibitor | RE007 growth inh | Tb PYK inh
Cc1cc(C(=O)CSc2ccc(F)cc2)cc(C)c1O | 3% | 35* | 6% | 61* | -15% | 16%
CC1(C)CC(=O)C(N=Nc2ccc(C(F)(F)F)cc2[N+](=O)[O-])=C(O)C1 | -23% | -1 | 4% | -12 | -11% | 1%
CCSc1nnc2c3cc(CC)ccc3n(C)c2n1 | 17% | + | 5% | 54 | 8% | 3%
O=c1cc(-c2ccsc2)oc2cc(-c3ccc4c(c3)OCO4)ccc12 | x | x | x | x | -6% | -5%
COc1cccc(CNC(=O)Cn2nc(N3CCN(c4ccccc4OC)CC3)ccc2=O)c1 | x | x | x | x | x | 1%
CCN(CC)S(=O)(=O)c1cc(C(=O)Nc2ccccc2[N+](=O)[O-])ccc1Cl | -1% | 27* | 3% | 41* | -1% | -6%
COc1ccc2c(CNC3CCC(C)CC3)c(C(=O)O)n(Cc3ccc(F)cc3)c2c1 (centres undefined) | x | x | x | x | x | -8%
COc1cc(/C=C2/CC/C(=C/c3ccc(O)c(OC)c3)C2=O)ccc1O | -20% | 11 | 0% | 52 | 21% | -6%
Cc1cc(C)c2c(=O)n(CC(=O)NC3CCCC3)sc2n1 | -16% | 10 | -5% | -7 | -13% | 10µM*
CCOC(=O)C(=O)N(Nc1ccc(C)cc1)c1ccc(C)cc1 | -9% | 16* | -4% | 72* | -7% | 3%
Cc1ccc(C(=O)NCCC(C)C)cc1NC(=O)c1nsc2ccccc12 | x | x | x | x | x | -8%
Nn1c(SCc2cccc3ccccc23)nnc1-c1ccco1 | 1% | 7 | 0% | -14 | 5% | -4%
CC(=O)c1cccc(Nc2nc(-c3cccc([N+](=O)[O-])c3)cs2)c1 | 1% | 38* | 3% | 103* | 5% | -1%
Nc1c(C(=O)Nc2ccc3c(c2)OCCO3)nnn1Cc1ccc(F)cc1 | x | x | x | x | -27% | -4%
O=C(NCc1ccccc1)c1ccc2c(c1)OCCO2 | 2% | 23* | -3% | 26 | 41% | 7%
Cc1ccc(S(=O)(=O)N2CCCC2)cc1C(=O)NCCOc1ccccc1 | x | x | x | x | -17% | 0%
Cc1nc(-c2ccc(NC(=O)c3ccco3)cc2)cs1 | 2% | 11* | u | 28 | u | -23%
COc1ccc(N=Nc2nc3cc(Br)c(Br)cc3n2C)c(OC)c1 | u | 34* | 22% | 35* | 15% | -12%
COC(=O)c1ccc(NC(=O)CC(=O)Nc2ccc(C(=O)OC)cc2)cc1 | 3% | -1 | -3% | -3 | -16% | 1%
Cc1ccc(COC(=O)c2nn(-c3ccccc3)nc2N)cc1 | -2% | 18* | 2% | 21 | -6% | 8%
COc1cccc(-n2c(=O)c3sc4ccccc4c3n(CC(=O)Nc3ccccc3OC)c2=O)c1 | x | x | x | x | x | 3%
CCOc1ccc(NS(=O)(=O)c2ccc3c(c2)NC(=O)CCS3)cc1 | x | x | x | x | x | 0%
Cc1cc(NS(=O)(=O)c2ccc(NC(=O)c3ccc(Cl)nc3)cc2)nc(C)n1 | x | x | x | x | -3% | -6%
CCOC(=O)c1ccc(NC(=O)c2nn(CC)cc2Br)cc1 | -4% | 35* | -10% | 53* | 12% | 0%
CCC(NC(=O)c1cc(COc2c(F)cccc2F)on1)c1ccncc1 (centres undefined) | x | 15 | -3% | -1 | -1% | 3%
SMILES | FBPA Giardia inh | CHX counter | LmPK inhibitor | Shiga inhibitor | RE007 growth inh | Tb PYK inh
O=C(NCc1cccnc1)Nc1ccc2c(c1)OCO2 | -5% | 27* | -6% | 128* | -15% | -1%
Cc1cccc(-n2c(C)nc3c(cnn3-c3ccc(F)cc3)c2=O)c1 | -1% | 39* | -4% | 31 | 25% | 0%
CCN1C=CC(=C2C(=O)c3ccccc3C2=O)C=C1 | -14% | -9 | 13µM* | -32 | u | u
O=Cc1ccc(OCC(=O)Nc2ccccc2C(F)(F)F)cc1 | 5% | 25* | -1% | 0 | 6% | -5%
CC(=O)N1CCN(c2nc3c(F)cc(F)cc3s2)CC1 | x | x | x | x | x | -10%
COc1ccccc1OCC(=O)Nc1ccc(-c2nnc(-c3ccco3)o2)cc1 | 2% | 2 | 1% | -20 | -19% | -4%

Screening results from PubChem.
